Reference: PubChem BioAssay (EPA / NIEHS)
The source made the active and inactive calls. The calls were made as follows: active = hit-call score of the fitted dose curve at least 0.9, where 1 is the maximum; inactive = score below 0.9.

Key:
Details in all cases: mRNA level, 48 h; actives raise or lower the signal
[1] = read-out: Fatty Acid-Binding Protein 1 (FABP1), FABP1 (gene 2168); test: LTEA_HepaRG_FABP1: Life Technologies and Expression Analysis (LTEA) Assay for Fatty Acid-Binding Protein 1 (FABP1) using HepaRG (AID 2283494)
In short: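 Differentiated human HepaRG cells were exposed in duplicate for 48 h in serum-free induction medium to 8-point half-log concentration series topping at 100 uM in 0.5% DMSO. FABP1 mRNA measured by TaqMan qRT-PCR, normalized to ACTB/GAPDH/POLR2A; bidirectional fit versus DMSO.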

[2] = read-out: Cytochrome P450 4A22 (Homo sapiens) (UniProt Q5TCH4); test: LTEA_HepaRG_CYP4A22: Life Technologies and Expression Analysis (LTEA) Assay for Cytochrome P450 4A22 (CYP4A22) using HepaRG (AID 2283495)
In short: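 Gene expression measured by qRT-PCR against three housekeeping genes (ACTB, GAPDH, POLR2A), with gain or loss fitted relative to 0.5% DMSO vehicle. HepaRG cultures received 48 h chemical treatment, top concentration 100 uM, half-log steps, duplicate wells.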

[3] = read-out: Glutathione S-Transferase (GSTA2), GSTA2 (gene 2939); test: LTEA_HepaRG_GSTA2: Life Technologies and Expression Analysis (LTEA) Assay for Glutathione S-Transferase (GSTA2) using HepaRG (AID 2283497)
In short: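 Human HepaRG cells, plated 48 h, then exposed in serum-free induction medium for 48 h to eight half-log concentrations up to 100 uM in 0.5% DMSO, duplicate. GSTA2 mRNA by qRT-PCR, normalized to ACTB/GAPDH/POLR2A; bidirectional fit versus DMSO.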

[4] = read-out: Glutamate-cysteine ligase catalytic (GCLC), GCLC (gene 2729); test: LTEA_HepaRG_GCLC: Life Technologies and Expression Analysis (LTEA) Assay for Glutamate-cysteine ligase catalytic (GCLC) using HepaRG (AID 2283498)
In short: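 Differentiated human HepaRG cells, plated 48 h then switched to serum-free induction medium, were exposed in duplicate for 48 h to 8 half-log concentrations topping at 100 uM in 0.5% DMSO. GCLC mRNA was quantified by qRT-PCR against ACTB, GAPDH and POLR2A.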

[5] = read-out: growth arrest and DNA damage 45 (GADD45G), GADD45G (gene 10912); test: LTEA_HepaRG_GADD45G: Life Technologies and Expression Analysis (LTEA) Assay for growth arrest and DNA damage 45 (GADD45G) using HepaRG (AID 2283499)
In short: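 GADD45G transcript level by qRT-PCR (housekeeping-normalized: ACTB, GAPDH, POLR2A) after 48 h chemical treatment of a single HepaRG lot in serum-free induction medium; eight-point half-log series up to 100 uM in 0.5% DMSO, duplicates, up- or down-regulation scored.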

[6] = read-out: Glutamate-cysteine ligase regulatory (GCLM), GCLM (gene 2730); test: LTEA_HepaRG_GCLM: Life Technologies and Expression Analysis (LTEA) Assay for Glutamate-cysteine ligase regulatory (GCLM) using HepaRG (AID 2283500)
In short: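 Human liver HepaRG cultures receive test chemicals for 48 hours at up to 100 uM in 0.5% DMSO. GCLM expression is measured by qRT-PCR and analysed for increases or decreases against vehicle.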

[7] = read-out: Glutathione S-transferase M3 (GSTM3), GSTM3 (gene 2947); test: LTEA_HepaRG_GSTM3: Life Technologies and Expression Analysis (LTEA) Assay for Glutathione S-transferase M3 (GSTM3) using HepaRG (AID 2283501)
In short: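 GSTM3 transcript levels came from Fluidigm TaqMan qRT-PCR normalized to three housekeeping genes, fitted in both directions against DMSO. HepaRG cultures received chemicals for 48 h in serum-free induction medium (0.5% DMSO), 8 half-log concentrations up to 100 uM, duplicate.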

[8] = read-out: Heat shock 70 kDa protein 1 (HSPA1A), gene 3303; test: LTEA_HepaRG_HSPA1A: Life Technologies and Expression Analysis (LTEA) Assay for Heat shock 70 kDa protein 1 (HSPA1A) using HepaRG (AID 2283502)
In short: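 HSPA1A induction in human HepaRG liver cells is measured after 48 h of chemical treatment (100 uM maximum, 0.5% DMSO vehicle). Expression comes from qRT-PCR normalized to endogenous controls.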

[9] = read-out: Hypoxia-inducible factor 1-alpha (Homo sapiens) (UniProt Q16665); test: LTEA_HepaRG_HIF1A: Life Technologies and Expression Analysis (LTEA) Assay for Hypoxia-inducible factor 1 (HIF1A) Trancription factor using HepaRG (AID 2283503)
In short: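 HepaRG, 48 h exposure, 8-pt half-log series from 100 uM, 0.5% DMSO vehicle, duplicates. Readout: HIF1A transcript by qRT-PCR (Fluidigm array), housekeeping-normalised. Bidirectional curve fit vs DMSO baseline.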

[10] = read-out: 3-Hydroxy-3-Methylglutaryl-CoA Synthase 2 (HMGCS2), HMGCS2 (gene 3158); test: LTEA_HepaRG_HMGCS2: Life Technologies and Expression Analysis (LTEA) Assay for 3-Hydroxy-3-Methylglutaryl-CoA Synthase 2 (HMGCS2) using HepaRG (AID 2283504)
In short: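 Readout is HMGCS2 transcript by qRT-PCR, housekeeping-normalised (ACTB/GAPDH/POLR2A) and fitted bidirectionally against 0.5% DMSO. Differentiated HepaRG cells received chemicals 48 h, duplicate wells, eight half-log concentrations topping at 100 uM.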

[11] = read-out: HGF (gene 3082); test: LTEA_HepaRG_HGF: Life Technologies and Expression Analysis (LTEA) Assay for Hepatocyte Growth Facto (HGF) using HepaRG (AID 2283505)
In short: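 HGF transcript was quantified by TaqMan qRT-PCR against three housekeeping genes after 48 h treatment of HepaRG cells. Exposure ran in duplicate over eight half-log steps topping at 100 uM in 0.5% DMSO vehicle.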

[12] = read-out: Insulin Like Growth Factor 1 (IGF1), IGF1 (gene 3479); test: LTEA_HepaRG_IGF1: Life Technologies and Expression Analysis (LTEA) Assay for Insulin Like Growth Factor 1 (IGF1) using HepaRG (AID 2283506)
In short: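 Using human HepaRG liver cells, IGF1 transcript induction or suppression is measured 48 h after dosing across eight concentrations capped at 100 uM. Values derive from bidirectional concentration-response fitting with DMSO as baseline.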

[13] = read-out: Intercellular Adhesion Molecule 1 (ICAM1), ICAM1 (gene 3383); test: LTEA_HepaRG_ICAM1: Life Technologies and Expression Analysis (LTEA) Assay for Intercellular Adhesion Molecule 1 (ICAM1) using HepaRG (AID 2283507)
In short: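 ICAM1 transcript levels measured by qRT-PCR, normalized to three housekeeping genes (ACTB, GAPDH, POLR2A), after 48 h chemical exposure of HepaRG cells. Duplicate eight-point half-log series from 100 uM in 0.5% DMSO; gain or loss fitted against vehicle.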

[14] = read-out: Insulin-like growth factor-binding protein 1 (IGFBP1), IGFBP1 (gene 3484); test: LTEA_HepaRG_IGFBP1: Life Technologies and Expression Analysis (LTEA) Assay for Insulin-like growth factor-binding protein 1 (IGFBP1) using HepaRG (AID 2283508)
In short: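 Read-out is qRT-PCR transcript level normalized to three housekeeping genes, fitted in both directions against 0.5% DMSO. Differentiated HepaRG cells received eight half-log concentrations (top 100 uM) in duplicate for 48 h in serum-free induction medium.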

[15] = read-out: Interleukin 6 (IL6), IL6 (gene 3569); test: LTEA_HepaRG_IL6: Life Technologies and Expression Analysis (LTEA) Assay for Interleukin 6 (IL6) using HepaRG (AID 2283509)
In short: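 Differentiated human HepaRG cells, plated 48 h then switched to serum-free induction medium, were exposed in duplicate for 48 h to eight half-log concentrations up to 100 uM in 0.5% DMSO. IL6 mRNA measured by qRT-PCR, normalized to ACTB/GAPDH/POLR2A.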

[16] = read-out: Interleukin 6 Receptor (IL6R), IL6R (gene 3570); test: LTEA_HepaRG_IL6R: Life Technologies and Expression Analysis (LTEA) Assay for Interleukin 6 Receptor (IL6R) using HepaRG (AID 2283510)
In short: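 Concentration-response in human liver HepaRG cells: eight concentrations from 100 uM downward by half-logs, 48 h exposure, 0.5% DMSO vehicle. IL6R mRNA change measured by qRT-PCR and fitted in both directions relative to vehicle.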

[17] = read-out: Potassium channel subfamily K member 1 (KCNK1), KCNK1 (gene 3775); test: LTEA_HepaRG_KCNK1: Life Technologies and Expression Analysis (LTEA) Assay for Potassium channel subfamily K member 1 (KCNK1) using HepaRG (AID 2283511)
In short: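 Differentiated human HepaRG cells in serum-free induction medium were exposed in duplicate for 48 h to 8 half-log concentrations up to 100 uM in 0.5% DMSO. KCNK1 mRNA was measured by TaqMan qRT-PCR, normalized to ACTB, GAPDH and POLR2A, and fitted bidirectionally versus DMSO.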

[18] = read-out: Keratin 19 (KRT19), KRT19 (gene 3880); test: LTEA_HepaRG_KRT19: Life Technologies and Expression Analysis (LTEA) Assay for Keratin 19 (KRT19) using HepaRG (AID 2283512)
In short: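 KRT19 transcript measured by TaqMan qRT-PCR, referenced to three housekeeping genes, after HepaRG cells received test chemicals for 48 h. Eight half-log concentrations, top 100 uM, 0.5% DMSO vehicle; increases and decreases both fitted.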

[19] = read-out: JUN Transcription Factor, JUN (gene 3725); test: LTEA_HepaRG_JUN: Life Technologies and Expression Analysis (LTEA) Assay for JUN Transcription Factor using HepaRG (AID 2283513)
In short: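 Human HepaRG liver cells receive test chemicals in 0.5% DMSO for 48 h across an eight-point range topping at 100 uM. Expression changes in JUN are scored in both directions against the DMSO vehicle.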

[20] = read-out: Cytochrome P450 7A1 (Homo sapiens) (UniProt P22680); test: LTEA_HepaRG_CYP7A1: Life Technologies and Expression Analysis (LTEA) Assay for Cytochrome P450 7A1 (CYP7A1) using HepaRG (AID 2283496)
In short: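 Gene expression endpoint in human HepaRG liver cells treated for 48 h with test chemicals (up to 100 uM, 0.5% DMSO). Values come from bidirectional concentration-response fitting versus DMSO.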

Measured: AC50

Sequence of Hypoxia-inducible factor 1-alpha (Homo sapiens) (Q16665 whole entry, looked up): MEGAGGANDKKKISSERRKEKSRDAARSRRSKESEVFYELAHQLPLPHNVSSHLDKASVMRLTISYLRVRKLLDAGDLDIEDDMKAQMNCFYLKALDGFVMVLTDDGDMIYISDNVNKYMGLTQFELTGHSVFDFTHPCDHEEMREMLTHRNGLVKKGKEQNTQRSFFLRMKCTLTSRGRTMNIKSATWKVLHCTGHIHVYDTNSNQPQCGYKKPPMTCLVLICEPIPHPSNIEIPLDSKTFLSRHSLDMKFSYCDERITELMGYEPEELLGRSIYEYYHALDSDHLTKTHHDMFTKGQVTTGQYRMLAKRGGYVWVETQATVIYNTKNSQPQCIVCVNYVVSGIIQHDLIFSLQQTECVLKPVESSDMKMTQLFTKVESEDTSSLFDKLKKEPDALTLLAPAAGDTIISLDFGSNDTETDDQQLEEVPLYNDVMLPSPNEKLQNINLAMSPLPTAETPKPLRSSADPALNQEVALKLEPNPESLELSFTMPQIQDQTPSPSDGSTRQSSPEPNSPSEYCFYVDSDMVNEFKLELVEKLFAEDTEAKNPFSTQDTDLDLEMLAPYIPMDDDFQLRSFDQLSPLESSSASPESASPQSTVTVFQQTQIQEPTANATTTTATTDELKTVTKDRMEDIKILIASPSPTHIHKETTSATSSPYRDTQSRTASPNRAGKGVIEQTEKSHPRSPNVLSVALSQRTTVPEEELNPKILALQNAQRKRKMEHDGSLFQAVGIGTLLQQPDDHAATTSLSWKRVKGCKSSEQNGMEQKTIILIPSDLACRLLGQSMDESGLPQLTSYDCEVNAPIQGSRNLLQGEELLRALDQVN

CCOc1ccc2[nH]cc(C(=O)NCc3ccccc3)c(=O)c2n1
active: [2] 35.4 µM | [12] 15.8 µM | [18] 12.1 µM
not listed: [20]
inactive: all other assays above

CCOC(N)=O
not listed: [20]
inactive: all other assays above

CNC(C)=O
not listed: [20]
inactive: all other assays above

OCc1ccccc1
not listed: [16]
inactive: all other assays above

CC(C)CCCCCCOC(=O)C1CCCCC1C(=O)OCCCCCCC(C)C (stereo not drawn)
not listed: [20]
inactive: all other assays above

CC1(C)C(=O)N(Cl)C(=O)N1Cl
not listed: [16]
inactive: all other assays above

CCCCCCOC(=O)CC(CC(=O)OCCCCCC)(OC(=O)CCC)C(=O)OCCCCCC
not listed: [20]
inactive: all other assays above
